Screening results from PubChem.
Shown are actives, neighbours in structure and some others; about 6.1% of the full set was active somewhere.
D3 antag: qHTS of D3 Dopamine Receptor Antagonist: qHTS; D(3) dopamine receptor (Homo sapiens), P35462; D3R cells, DiscoveRx beta-arrestin luminescence, antagonist mode; hits give low values; max response, negative = inhibition, %; hit rate 2.5% among 360,000; AID 652054, 2013; in the data active = max response below about -50%; inconclusive = no clear call, values can overlap the other calls; note: % is set by controls: 0 for no effect and ±100 for the full control effect
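Cells expressing the human receptor were seeded at 1500 cells/well, incubated overnight at 37 degrees C in 5% CO2, then exposed to library compounds with dopamine controls for 90 minutes at 37 degrees C before luminescent detection.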
DRD3 agonist: qHTS of D3 Dopamine Receptor Agonist: qHTS; max activation, %; D3R DiscoveRx beta-arrestin cells, luminescence, 90 min; D(3) dopamine receptor (Homo sapiens), P35462; AID 652048, 2013; hit rate 0.58% among 410,000; in the data active = max activation above about 30%; note: 0% is about no effect
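Agonist-mode cell screen: cells plated at 1500/well and incubated overnight at 37 °C, then exposed to library compounds for 90 min at 37 °C. Detection reagent was added for 30–60 min at room temperature, and luminescence was read.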
D1 PAM: Potentiators of Human D1 Dopamine Receptor: qHTS | D(1A) dopamine receptor (Homo sapiens), P21728 | HEK293 TREx D1 cells, calcium flux, dopamine EC20 potentiation | potentiation, % at 10 µM | hit rate 0.036% among 360,000 | AID 504651, 2011; in the data active = potentiation above about 30%; note: 0% is about no effect
D1 agonist: Allosteric Agonists of the Human D1 Dopamine Receptor: qHTS; hit rate 1% among 360,000; activation, % at 2 µM; HEK293 T-REx D1 cells, calcium flux, agonist mode; AID 504660, 2011; D(1A) dopamine receptor (Homo sapiens), P21728; in the data active = activation above about 30%; note: 0% is about no effect
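Agonism was scored from calcium flux recorded over 180 s (1 read/s) after pintool compound addition, following a 10-cycle baseline. Cells were inducible force-coupled HEK293 TREx D1, plated overnight at 30 C and loaded with no-wash calcium dye.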
D1 antag: Antagonist of Human D 1 Dopamine Receptor: qHTS; D(1A) dopamine receptor (Homo sapiens), P21728; HEK293 TREx D1 cells, calcium flux, dopamine EC80; hits give low values; activity change, negative = inhibition, % at 10 µM; hit rate 3.2% among 360,000; in the data active = activity change below about -30%; note: % is set by controls: 0 for no effect and ±100 for the full control effect
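Allosteric or orthosteric antagonism assessed as attenuation of the calcium response to EC80 dopamine, added 180 s after compound, in induced HEK293 Trex D1 cells loaded with no-wash calcium dye.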
ERG-DNA inh: qHTS for Small Molecule Inhibitors of the ERG Ets/DNA interaction | hit rate 0.028% among 370,000 | Potency, µM (highest dose often 76.9 µM), inactives show at the highest dose FP activity, negative = inhibition, hits mostly inhibitors | Transcriptional regulator ERG (Homo sapiens), P11308 | fluorescence polarization, His-ERG Ets domain / labelled DNA | AID 624246, 2012; active = well fitted inhibition curve with a large enough effect in the polarisation, with a control signal flat; inconclusive = small, poorly fitted or top-dose-only effect, or effect the other way, or a change in a side signal; inactive = no such curve, though single readings can be large or run the other way; the % refers to the polarisation;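 note: polarization taken with two DNA probes labelled with fluorescein and Texas red; potency is the fitted concentration of half-maximal effect; % of control where 0% means no effect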
Target sequence (P11308 whole entry, looked up, the tested form may be a part): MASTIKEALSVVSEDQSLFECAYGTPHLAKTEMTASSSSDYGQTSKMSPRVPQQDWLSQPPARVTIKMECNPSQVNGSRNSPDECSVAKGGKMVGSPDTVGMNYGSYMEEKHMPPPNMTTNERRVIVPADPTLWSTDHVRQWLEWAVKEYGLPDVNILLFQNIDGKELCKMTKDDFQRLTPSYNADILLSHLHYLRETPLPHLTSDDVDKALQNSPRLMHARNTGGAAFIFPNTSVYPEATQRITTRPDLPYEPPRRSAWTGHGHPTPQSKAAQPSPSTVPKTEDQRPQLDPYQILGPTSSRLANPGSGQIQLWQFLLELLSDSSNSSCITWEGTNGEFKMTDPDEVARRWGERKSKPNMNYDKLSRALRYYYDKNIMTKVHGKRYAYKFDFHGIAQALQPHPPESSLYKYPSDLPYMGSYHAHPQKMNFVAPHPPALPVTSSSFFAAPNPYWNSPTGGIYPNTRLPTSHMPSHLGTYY
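His-tagged ERG Ets domain (1 uM in the protein solution; 300mM KCl, 50mM Tris-HCl, 1mM EDTA, 1mM DTT, pH 7.5) received compound, then a probe mix of 5 nM fluorescein-DNA and 100nM Texas-615-DNA. Fluorescence polarization was read for both dyes.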
Starred values were filed as active, the others as inactive; ? = inconclusive; nt = no result given; ! = a repeat was not active.

SMILES | D3 antag | DRD3 agonist | D1 PAM | D1 agonist | D1 antag | ERG-DNA inh
Cc1ccc(OCCOCCNC(C)C)c(Br)c1 | -74.7* | -3.3 | -6.8 | 6.4 | -0.4 | -1.3%
O=C(NCc1ccco1)C1CCCN(S(=O)(=O)c2ccc(Cl)cc2)C1 (stereo unspecified) | 2.0 | 1.2 | -2.5 | 1.1 | 8.9 | -6.0%
CNS(=O)(=O)c1cccc(C(=O)Nc2cccnc2)c1 | -57.4* | -22.6 | -2.9 | -2.2 | 0.8 | -13.6%
O=C(COc1ccc2ccccc2c1Br)Nc1ccncc1 | 17.7 | 4.5 | -4.2 | 11.0 | -21.6 | -5.6%
CC(C)(C)NCCOCCOc1ccccc1-c1ccccc1 | 8.9 | -36.8 | -10.7 | 12.7 | -12.0 | 13.1%
CC(=O)c1cccc(Nc2cc(C)nc3ccc(C)cc23)c1 | -12.2 | -6.1 | -19.9 | -0.9 | -39.6* | 6.5%
CCOC(=O)CC(NC(=O)Cn1nnc(-c2ccccc2C)n1)c1ccc(OC)cc1 (stereo unspecified) | nt | 2.2 | -8.7 | 31.4*! | -19.0 | -4.5%
CCCc1ccc(-c2cc(NC(=O)CSc3n[nH]c(N)n3)n(-c3ccccc3)n2)cc1 | 21.9 | -14.9 | 4.3 | 32.9* | 0.9 | -7.1%
CN1CCN(C2=Nc3ccccc3Oc3ccc(Cl)cc32)CC1 | -110.3* | -78.7 | -6.6 | 0.3 | -93.4* | -9.7%
COc1ccc(NC(=O)CCN2CCCC(C)C2)cc1 (stereo unspecified) | -74.5* | 0.0 | -0.6 | 0.9 | -5.6 | 1.2%
CCOc1ccc(/C(C)=N/NC(=O)Cn2nc([N+](=O)[O-])cc2C)cc1 | -13.4 | -3.4 | 1.3 | 1.1 | 8.8 | -15.9%
CN(CC(=O)Nc1ccccc1Cl)C(=O)c1cccc(S(=O)(=O)N2CCN(c3ccccc3)CC2)c1 | -3.7 | -4.3 | nt | nt | nt | 8.5%
Nc1c(C(=O)Nc2ccc(C(=O)O)cc2)sc2nc3c(cc12)CCCC3 | nt | 16.0 | 0.6 | 1.1 | 0.0 | 1.1%
O=C(N/N=C/C(Br)=C/c1ccccc1)NC1CCCCC1 | 1.4 | 10.4 | -2.2 | 0.7 | nt | -1.4%
C=CCn1c(=O)/c(=C/c2ccc(Cl)cc2)s/c1=C(/C#N)c1nnc2n1CCCCC2 | -13.8 | -2.7 | -7.2 | 2.2 | -4.3 | nt
CC1=C(OC(=O)c2ccccc2)C(C)(C)C(c2ccccc2)OC1=O (stereo unspecified) | -0.8 | -8.3 | -6.3 | 0.7 | -38.5* | -10.5%
CCc1ccc(CNC(=O)c2ccc3c(c2)c(C)c(C)n3Cc2ccccc2)cc1 | nt | -8.7 | -4.8 | 2.7 | -2.1 | -4.4%
Cc1ccccc1N=Nc1ccc(O)c2ncccc12 | -116.8* | -4.4 | 1.6 | 2.1 | 12.9 | 3.5%
Cc1cc(=O)oc2c(C)c(OCC(=O)N3CCN(c4ccc(F)cc4)CC3)ccc12 | 16.0 | 14.1 | -0.7 | 4.5 | -12.4 | -5.8%
Cc1ccsc1/C=N/NC(=O)C1CC(=O)N(c2ccccc2)C1 (stereo unspecified) | 38.1 | -1.6 | -7.0 | 0.3 | -46.5* | nt
Cc1ccc(OCC(O)CN2CCN(c3ccccn3)CC2)c(C)c1 (stereo unspecified) | -26.1 | 45.5* | -4.8 | 5.6 | -0.5 | 33.4%
Cc1ccc(-c2csc(NCCc3nc4cc(Cl)c(Cl)cc4n3CCCO)n2)cc1 | 5.3 | 69.8* | nt | nt | nt | 7.1%
Cc1ccc(S(=O)(=O)NCc2ccc(C(=O)NCCc3cccc(C)c3)cc2)cc1 | nt | -2.8 | 5.3 | 5.3 | 0.3 | 0.5%
O=C(C1CCCN1S(=O)(=O)c1cccc2cccnc12)N1CCc2ccccc21 (stereo unspecified) | 4.2 | -1.2 | -1.2 | 0.2 | -16.2 | 0.3%
COc1cc2c(cc1OC)CN(C1CCC(C(C)(C)C)CC1)CC2 (stereo unspecified) | -88.1* | -19.4 | nt | nt | nt | 2.3%
SMILES | D3 antag | DRD3 agonist | D1 PAM | D1 agonist | D1 antag | ERG-DNA inh
CCn1nccc1C(=O)Nc1nc2ccccc2n1CCN1CCCCC1 | -87.2* | -6.3 | -9.5 | 1.1 | 1.0 | 3.0%
CC(C)c1ccc(/C=C2\Oc3c(ccc(O)c3CN3CCN(C)CC3)C2=O)cc1 | -22.7 | -25.3 | 0.1 | 68.3* | -9.2 | 12.0%
O=C(CCN1C(=O)c2ccccc2C1=O)NCc1ccco1 | 13.5 | -0.2 | 0.2 | -0.6 | 1.4 | nt
Cc1ccc(S(=O)(=O)N2CCCCC2)cc1NC(=O)c1ccco1 | 27.0 | 0.2 | nt | nt | nt | nt
Cc1cccc(Cc2c(C)nc3c(C(=O)N4CCN(Cc5ccc6c(c5)OCO6)CC4)cnn3c2C)c1 | ? | -12.7 | -1.9 | 6.0 | 1.6 | -9.8%
COc1cccc(CNCCCSc2nnnn2C)c1OC | nt | -11.1 | -0.9 | 1.0 | 10.0 | -7.5%
OCCNc1nc(NCCC2=CCCCC2)nc(N2CCOCC2)n1 | -4.7 | 0.8 | -12.2 | 1.0 | -54.3* | -5.9%
COc1ccc(C(=O)NNC(=O)C(NC(=O)c2ccccc2NC(=O)c2ccco2)C(C)C)cc1 (stereo unspecified) | 5.2 | 3.2 | -0.5 | 2.0 | -3.5 | -1.7%
Cc1ccc(-c2noc(-c3ccccc3OCC(=O)Nc3ccccc3[N+](=O)[O-])n2)cc1 | nt | 3.8 | 0.3 | -0.1 | 11.9 | -8.7%
CN(C)C(CNc1ccc(C(F)(F)F)cn1)c1ccccc1 (stereo unspecified) | -58.6* | -14.7 | -7.3 | 8.0 | 3.0 | 7.2%
O=C(Cc1ccccc1)NCCc1cnc[nH]1 | 0.1 | 6.7 | -8.8 | 8.5 | -4.6 | 0.4%
CN1C(=O)C(C)(C)c2cc(S(=O)(=O)NCc3ccc(Cl)cc3)ccc21 | -27.8 | -6.9 | -10.0 | 0.4 | -5.9 | -2.4%
Cc1cc(C(=O)N/N=C2\CC(=O)c3ccccc32)c(C)n1-c1ccc(F)cc1 | -2.0 | 5.2 | -2.5 | -0.4 | -7.3 | 8.9%
CC(=O)Nc1ccc(S(=O)(=O)Nc2nc3c(s2)CCCC3)cc1 | -8.9 | 2.7 | 2.5 | 2.2 | -5.8 | 7.6%
Cc1ccc(CNC(=O)c2nc(S(=O)(=O)Cc3ccc(C)cc3)ncc2Cl)cc1 | nt | -18.5 | -1.7 | 0.8 | -25.6 | 0.4%
COc1ccc(C(=O)c2cn(Cc3ccc(C)cc3)c3cc4c(cc3c2=O)OCO4)cc1 | nt | 1.0 | -4.0 | 19.7 | 10.4 | -0.4%
COc1ccc(C(CC(=O)N2CCOCC2)c2c(OC)cc(OC)c3c(-c4ccccc4)cc(=O)oc23)cc1 (stereo unspecified) | -14.7 | -16.6 | -8.9 | 4.5 | -41.5* | -2.0%
CC(C)CC(NC(=O)C1CCC(C)CC1)C(=O)NCc1cccnc1 (stereo unspecified) | 2.5 | -2.6 | -8.2 | 0.8 | 2.2 | 4.1%
COc1c2ccc(C(=O)NCCCCc3ccccc3)cc2nn1C | 0.0 | 2.6 | -7.6 | 3.0 | -34.9* | -10.8%
COc1cc(-c2ccc3sc(-c4ccsc4)c(C#CCO)c3c2)cc(OC)c1OC | 50.9 | 50.2* | 4.5 | 5.8 | nt | 15.0%
CCc1ccc(-c2cc(C)no2)cc1S(=O)(=O)Nc1cc(C)on1 | -75.4* | -23.8 | -4.9 | 2.6 | 2.2 | 2.3%
